Counter-ions that a name gives are not always drawn.
These molecules were tested on Saccharomyces cerevisiae BY4741 SeMeCo community (assay: z-score of subpopulation abundance vs DMSO median, subpopulation auxotrophic for HU; higher = larger share of this subpopulation than in DMSO controls). Conditions: 10 µM; 24 h; SM minimal medium; subpopulation (auxotrophy): HU.
Outline: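 A community of Saccharomyces cerevisiae BY4741 was built from four plasmids that each restored one auxotrophy and encoded a distinct fluorescent protein. Pre-grown overnight to OD600 1.0 and diluted to 0.3, it was dispensed at 70 µl into 384-well plates acoustically predosed with library drugs for a final 10 µM, and grown 24 h in minimal SM medium. Cells were then paraformaldehyde-fixed and imaged by automated confocal microscopy. Thresholds and autofluorescence correction came from single-auxotroph fluorescent strains, and each subpopulation's abundance was scored as a z-score relative to the vehicle-well median.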

Compound | z-score of subpopulation abundance
C#CCN[C@@H]1CCc2ccccc21 [Rasagiline Mesylate] | -0.74
OCc1ccccc1O[C@@H]1O[C@H](CO)[C@@H](O)[C@H](O)[C@H]1O [Salicin] | -0.9
CCCCCOc1ccc(-c2ccc(-c3ccc(C(=O)N[C@H]4C[C@@H](O)[C@@H](O)NC(=O)[C@@H]5[C@@H](O)[C@@H](C)CN5C(=O)[C@H]([C@@H](C)O)NC(=O)[C@H]([C@H](O)[C@@H](O)c5ccc(O)cc5)NC(=O)[C@@H]5C[C@@H](O)CN5C(=O)[C@H]([C@@H](C)O)NC4=O)cc3)cc2)cc1 | 17.2
COc1cc2c(cc1OC)[C@@H]1Cc3ccc(OC)c(OC)c3CN1CC2 [Rotundine] | 0.17
C[C@H](NCc1ccc(OCc2cccc(F)c2)cc1)C(N)=O [Safinamide] | 1.16
CC1(C)S[C@@H]2[C@H](NC(=O)COc3ccccc3)C(=O)N2[C@H]1C(=O)O [Penicillin V potassium salt] | 0.49
CC[C@H]1OC(=O)C[C@@H](O)[C@H](C)[C@@H](O[C@@H]2O[C@H](C)[C@@H](O[C@H]3C[C@@](C)(O)[C@@H](O)[C@H](C)O3)[C@H](N(C)C)[C@H]2O)[C@@H](CC=O)C[C@@H](C)C(=O)/C=C/C(C)=C/[C@@H]1CO[C@@H]1O[C@H](C)[C@@H](O)[C@@H](OC)[C@H]1OC [Tylosin] | 0.26
C[N+]1(C)[C@@H]2C[C@@H](OC(=O)C(O)(c3cccs3)c3cccs3)C[C@H]1[C@@H]1O[C@@H]12 [Tiotropium Bromide hydrate] | -0.66
CN(C)CCc1c[nH]c2ccc(CS(=O)(=O)N3CCCC3)cc12 [Almotriptan Malate] | 0
CCC(=O)NS(=O)(=O)c1ccc(-c2c(-c3ccccc3)noc2C)cc1 [Parecoxib Sodium] | 0.55
Cc1cccc(C)c1NC(=O)C1CCCCN1C (stereo not given) [Mepivacaine] | -0.53
CC1=C(CC(=O)O)c2cc(F)ccc2/C1=C\c1ccc([S+](C)[O-])cc1 (stereo not given) [Sulindac] | -0.74
C#C[C@]1(O)CC[C@H]2[C@@H]3CCC4=CCCC[C@@H]4[C@H]3CC[C@@]21C [Lynestrenol] | 0.4
CN(C)CCCN1c2ccccc2Sc2ccc(Cl)cc21 [Chlorpromazine HCl] | -0.02
CC(=O)OCC(CCn1cnc2cnc(N)nc21)COC(C)=O [Famciclovir] | -0.39
C[C@@H]1CC(=O)NN=C1c1ccc(NN=C(C#N)C#N)cc1 [Levosimendan] | 0.25
N[C@@H](CCC(=O)O)C(=O)O [(S)-Glutamic acid] | -0.75
c1cnc2cc3c(cc2n1)[C@@H]1CNC[C@H]3C1 [Varenicline Tartrate] | -0.05

Compound | z-score of subpopulation abundance
NC[C@@H]1O[C@H](O[C@H]2[C@@H](O)[C@H](O[C@@H]3[C@@H](O)[C@H](N)C[C@H](N)[C@H]3O[C@H]3O[C@H](CN)[C@@H](O)[C@H](O)[C@H]3N)O[C@@H]2CO)[C@H](N)[C@@H](O)[C@@H]1O [Neomycin sulfate] | -0.31
C#CCC(Cc1cnc2nc(N)nc(N)c2n1)c1ccc(C(=O)N[C@@H](CCC(=O)O)C(=O)O)cc1 (stereo not given in full) [Pralatrexate] | -3.79
CCCCCCCCCCCCCCCC[N+](C)(C)C [Cetrimonium Bromide (CTAB)] | 12.8
N#CC(c1ccc(Cl)cc1)c1c(Cl)cc(-n2ncc(=O)[nH]c2=O)cc1Cl (stereo not given) [Diclazuril] | -0.93
COCCCN1CCC(NC(=O)c2cc(Cl)c(N)c3c2OCC3)CC1 [Prucalopride] | 0.16
CN(C/C=C/C#CC(C)(C)C)Cc1cccc2ccccc12 [Terbinafine HCl] | 0.89
CC1(C)[C@H](C(=O)O)N2C(=O)C[C@H]2S1(=O)=O [Sulbactam sodium] | 1.1
CC/C(=C(\c1ccccc1)c1ccc(OCCN(C)C)cc1)c1ccccc1 [Tamoxifen] | 1.39
COC(=O)C1=C(C)NC(C)=C(C(=O)OCCN2CCN(C(c3ccccc3)c3ccccc3)CC2)C1c1cccc([N+](=O)[O-])c1 (stereo not given) [Manidipine 2HCl] | 0.05
CCC(C)(Oc1ccc(C2(c3ccc(OC(C)(CC)C(=O)O)cc3)CCCCC2)cc1)C(=O)O (stereo not given) [Clinofibrate] | 0.11
O=C1CCc2ccc(OCCCCN3CCN(c4cccc(Cl)c4Cl)CC3)cc2N1 [Aripiprazole] | 1.26
O=C(O)C[C@H](O)C[C@H](O)/C=C/c1c(C2CC2)nc2ccccc2c1-c1ccc(F)cc1 [Pitavastatin Calcium] | 2.66
CN(C)CCN1C(=O)c2cccc3cc(N)cc(c23)C1=O [Amonafide] | -0.59
c1ccc(-c2ccc(C(c3ccccc3)n3ccnc3)cc2)cc1 (stereo not given) [Bifonazole] | 1.01
CO/N=C(\C(=O)N[C@@H]1C(=O)N2C(C(=O)O)=C(Cn3ccc(=N)n3CCO)CS[C@H]12)c1csc(N)n1 [Cefoselis Sulfate] | -0.72
OC(CCN1CCCCC1)(c1ccccc1)C1CCCCC1 (stereo not given) [Trihexyphenidyl hydrochloride] | -0.18
C[C@H](NCc1ccc(OCc2cccc(F)c2)cc1)C(N)=O [Safinamide Mesylate] | 0.27
